G9a block – qHTS Assay for Inhibitors of Histone Lysine Methyltransferase G9a; 8.8% of 350,000 active; Histone-lysine N-methyltransferase EHMT2 (Homo sapiens), Q96KQ7; G9a H3K9 monomethylation, AlphaScreen, 2 h; Potency, µM (series often up to 102 µM), for the others: top-dose activity, negative = inhibition, most hits filed as inhibitors; AID 504332, 2011; also: % is scaled to controls: 0 for no effect and ±100 for the full control effect; nearly all actives have a fitted effect of over 75% in size
Target sequence (Q96KQ7 913-1193 limits assumed): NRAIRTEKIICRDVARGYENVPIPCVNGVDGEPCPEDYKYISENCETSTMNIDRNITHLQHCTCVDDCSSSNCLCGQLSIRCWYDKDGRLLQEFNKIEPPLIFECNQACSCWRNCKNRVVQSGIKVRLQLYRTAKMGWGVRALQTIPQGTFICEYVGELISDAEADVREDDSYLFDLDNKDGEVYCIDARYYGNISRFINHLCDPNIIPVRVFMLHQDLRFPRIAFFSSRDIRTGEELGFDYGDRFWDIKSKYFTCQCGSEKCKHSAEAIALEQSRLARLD
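Step 1: enzyme (final 20 nM) with compound, 15 min RT. Step 2: substrate peptide 500 nM and SAM 20 uM, 2 h RT. Step 3: anti-H3K9me1 antibody and AlphaScreen beads, 10 min, then plate read.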
VDR inh – Inhibitors of the vitamin D receptor (VDR): qHTS; Vitamin D3 receptor (Homo sapiens), P11473; VDR-SRC2-3 peptide fluorescence polarization, 2 h; Potency, µM, for inactives: max response, negative = inhibition, usual class: inhibitors; 0.93% of 400,000 active; also: % is scaled to controls: 0 for no effect and ±100 for the full control effect
Target sequence (P11473 whole entry, looked up): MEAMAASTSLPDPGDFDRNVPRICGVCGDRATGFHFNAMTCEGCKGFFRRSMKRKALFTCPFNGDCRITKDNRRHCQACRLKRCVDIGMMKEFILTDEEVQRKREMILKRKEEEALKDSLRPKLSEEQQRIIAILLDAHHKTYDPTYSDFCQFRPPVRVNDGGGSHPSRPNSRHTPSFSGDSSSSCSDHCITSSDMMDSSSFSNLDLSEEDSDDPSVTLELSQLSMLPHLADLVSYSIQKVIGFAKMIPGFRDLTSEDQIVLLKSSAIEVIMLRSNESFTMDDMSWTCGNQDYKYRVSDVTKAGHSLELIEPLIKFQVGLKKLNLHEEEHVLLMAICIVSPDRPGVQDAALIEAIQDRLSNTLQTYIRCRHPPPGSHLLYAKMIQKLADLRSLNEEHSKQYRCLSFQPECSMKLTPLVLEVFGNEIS
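Signal is fluorescence polarization, reporting how far test compounds block the interaction of VDR with the SRC2-3 coregulator peptide after a 2 h room-temperature incubation.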
ALOX12 inh – Primary qHTS assay for inhibitors of human arachidonate 12S-lipoxygenase (ALOX12): Round 2. 1.1% of 580,000 active. Polyunsaturated fatty acid lipoxygenase ALOX12 (Homo sapiens), P18054. Potency, µM (series often up to 108 µM), for inactives: at the highest dose activity change, negative = inhibition, actives largely listed as inhibitors. purified 12hLO, xylenol orange hydroperoxide absorbance. AID 1671190, 2021; also: % is scaled to controls: 0 for no effect and ±100 for the full control effect
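Hydroperoxide product was detected by ferrous iron/xylenol orange as the 573 to 405 nm absorbance ratio. Arachidonic acid at 40 uM (final) was turned over for 30 min at room temperature by 150 nM human 12hLO, pH 7.0 Hepes buffer, after 15 min compound preincubation.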
Glioma ERSR ind – qHTS for Inducers of the Endoplasmic Reticulum Stress Response (ERSR) in Human Glioma: qHTS. 0.02% of 420,000 active. Potency, µM, for the others: at the highest dose activation, most hits filed as activators. U87-MG GRP78 promoter luciferase reporter, 16 h; also: series mostly up to about 76 µM; % of control where 0% means no effect; nearly all actives have a fitted effect of over 35% in size
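Stably transfected U87-MG human glioma cells carrying a GRP78-based luminescent sensor were seeded at 1000 cells/well, pin-dosed with compounds and incubated 16 h. Luciferase reagent was then added, and end-point luminescence was read after 10 min at room temperature.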
Sfp inh – qHTS Assay for Inhibitors of Bacillus subtilis Sfp phosphopantetheinyl transferase (PPTase); Potency, µM, without a hit: largest response in the series, negative = inhibition, actives largely listed as inhibitors; Biochemical Sfp PPTase activity, qHTS; 4'-phosphopantetheinyl transferase ffp (Bacillus subtilis), Q9F4F7; 3.5% of 310,000 active;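 also: the enzyme is Sfp with the accession as filed and its product quenches rhodamine fluorescence; 0% = enzyme reaction without inhibitor and -100% = no enzyme wells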
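Reaction rates are the 30-min fluorescence difference (ex 525, em 598 nm) in wells containing 15 nM Sfp, 5 uM rhodamine-CoA and 12.5 uM BHQ-2-YbbR at pH 7.6 with 10 mM MgCl2.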
Starred values were filed as active, the others as inactive; [ ] = remark or other dose. This excerpt belongs to a sample that is enriched for hits. Calls follow the shape of the dose curve; as a rule, active = well fitted curve in the direction sought with a large enough effect; inconclusive = small, poorly fitted or top-dose-only effect, or another doubt; inactive = no such curve, though single readings can be large; an effect the other way counts as inactive or inconclusive. Potency is read from the fitted curve at half-maximal effect.

Results for Cc1cc(C(=O)COc2cccc3cccnc23)c(C)n1C ?
G9a block: 2.8µM*; VDR inh: -9%; ALOX12 inh: 0%; Glioma ERSR ind: 3%; Sfp inh: 2%

Results for CN1CCN(c2ccccc2NC(=O)c2ccc(-c3ccccc3[N+](=O)[O-])o2)CC1 ?
G9a block: inconclusive; VDR inh: -8%; ALOX12 inh: 2%; Glioma ERSR ind: 3%; Sfp inh: -15%

How did COc1cccc(Nc2cnc3ccc(-c4ccccc4OC)nn23)c1 do in these assays?
ALOX12 inh: -9%[176 µM]

How did Cc1ccc(-c2ccc(Oc3ccc(C#N)c(C#N)c3)cc2)cc1 do in these assays?
ALOX12 inh: 7%

What do the screens show for `NC(=O)c1ccc2[nH]ccc2c1`?
G9a block: -3%[59 µM]; VDR inh: 14%; ALOX12 inh: -27%[57.4 µM]; Glioma ERSR ind: 1%

How did CCn1c(C)c(/C=N/Nc2nc3ccccc3s2)c2ccccc21 do in these assays?
G9a block: 40µM*; VDR inh: -2%; ALOX12 inh: -22%; Glioma ERSR ind: 0%; Sfp inh: 1%

How did CC1(C)Cc2c(sc(NC(=O)C(=O)NCCCN3CCOCC3)c2C#N)CO1 do in these assays?
G9a block: 22µM*; VDR inh: -5%; ALOX12 inh: 4%; Glioma ERSR ind: -3%; Sfp inh: 16µM*

How did Cc1nn(-c2ccccc2)cc1C(=O)N1CCC(C(C)C(=O)NCc2ccccc2)CC1 (stereo unspecified) do in these assays?
ALOX12 inh: 7%

What do the screens show for `CCOC(=O)c1c(C)[nH]c(C(=O)OCC(=O)Nc2sc(C(=O)N(C)C)c(C)c2C(=O)OCC)c1C`?
G9a block: 1%[12.7 µM]; VDR inh: 5%; ALOX12 inh: 4%; Glioma ERSR ind: -4%

How did CCCCOc1ccc(CSCCNC(=S)Nc2ccccc2)cc1 do in these assays?
G9a block: 32%[59 µM]; VDR inh: -6%; ALOX12 inh: inconclusive; Glioma ERSR ind: -2%; Sfp inh: 21%

What do the screens show for `O=C(CCS(=O)(=O)c1ccc(Cl)cc1)Nc1ccccc1Br`?
G9a block: 16%; VDR inh: 5%; ALOX12 inh: 29%; Glioma ERSR ind: -3%; Sfp inh: 7%

What do the screens show for `CCOc1cc2[nH]c(=S)n(CCN3CCCCC3CC)c(=O)c2cc1OCC` (stereo unspecified)?
G9a block: 56µM*; VDR inh: 23%; ALOX12 inh: inconclusive; Glioma ERSR ind: -2%; Sfp inh: 9%

Results for CC(C)c1ccc(CNc2ccc3c(c2)ncn3C)cc1 ?
G9a block: inconclusive; VDR inh: 4%; ALOX12 inh: 0%; Glioma ERSR ind: 10%; Sfp inh: -11%

How did Nc1ccccc1N=c1ssnc1Cl do in these assays?
G9a block: 1.3µM*; VDR inh: inconclusive; ALOX12 inh: inconclusive; Glioma ERSR ind: 8%; Sfp inh: 1.6µM*

How did c1ccn2cc(-c3ccc4c(c3)OCO4)cc2c1 do in these assays?
G9a block: -129%[59 µM]; VDR inh: -9%; ALOX12 inh: inconclusive; Glioma ERSR ind: 5%; Sfp inh: 56µM*

Results for C/C(=C\C[Si](C)(C)C)CCC=O ?
VDR inh: -11%; Sfp inh: 63µM*

How did N#Cc1ccc(CSc2ccccc2C(=O)Nc2ccc3c(c2)OCO3)cc1 do in these assays?
ALOX12 inh: 28µM*

Results for Cc1cc(N2CCN(C)CC2)nc2ccc(NC(=S)N3CCCCCC3)cc12 ?
G9a block: 56µM*; VDR inh: 8%; ALOX12 inh: 20%; Glioma ERSR ind: 1%; Sfp inh: -9%

What do the screens show for `Cc1ccsc1CN(C)Cc1c(C)n(C)n(-c2ccccc2)c1=O`?
ALOX12 inh: 2%

Results for N#Cc1ccc(/C=N/Nc2ccccc2C(F)(F)F)cc1 ?
ALOX12 inh: 10µM*

What do the screens show for `CCOC(=O)c1ccccc1NC(=O)N(Cc1ccc(C)cc1)Cc1cccn1-c1nnc(N2CCCC2=O)s1`?
G9a block: 0.79µM*; VDR inh: 6%; ALOX12 inh: -21%; Glioma ERSR ind: -2%

How did COc1cccc(/C=C/C(=O)c2ccc(OC(F)F)cc2OC(F)F)c1OC do in these assays?
ALOX12 inh: 34%

How did Cc1oc2cc(OCc3ccccc3)ccc2c(=O)c1Oc1ccccc1 do in these assays?
ALOX12 inh: -8%

Results for Cn1c(=O)[nH]c2cc3ccccc3cc21 ?
G9a block: 1.3µM*; VDR inh: 1%; ALOX12 inh: 0%; Glioma ERSR ind: -1%; Sfp inh: -14%

How did O=C1OC(C(=O)Nc2cnc3ccccc3c2)Cc2ccccc21 (stereo unspecified) do in these assays?
ALOX12 inh: 4%

How did Cc1ccc(S(=O)(=O)Nc2cc3c(cc2NCc2ccccc2)n(C)c(=O)n3C)c(C)c1 do in these assays?
G9a block: 11µM*; VDR inh: -1%; ALOX12 inh: -97%; Glioma ERSR ind: 3%

Results for O=C(CSc1nnc(-c2ccccc2)c(-c2ccccc2)n1)NCc1ccco1 ?
G9a block: 20%[59 µM]; VDR inh: -3%; ALOX12 inh: -16%; Glioma ERSR ind: -5%; Sfp inh: inconclusive

How did CC(C)(C)C1CCc2onc(C(=O)N3CCCC3)c2C1 (stereo unspecified) do in these assays?
ALOX12 inh: 5%

Results for Cc1ccc(NC(=O)c2csnn2)c(C)c1 ?
G9a block: 14µM*; VDR inh: -8%; ALOX12 inh: 0%; Glioma ERSR ind: 1%; Sfp inh: 4%

Results for N#CCCn1cc(-c2csc(NC3CC3)n2)c2ccccc21 ?
ALOX12 inh: 14µM*

Results for FC(F)(F)c1cccc(-n2cc(-c3ccccc3)[nH]c2=S)c1 ?
G9a block: inconclusive; VDR inh: -18%; ALOX12 inh: inconclusive; Glioma ERSR ind: -7%; Sfp inh: 12%

How did Cc1cccc(CN2CCN(CC(=O)N3CCCC3)C2=O)c1 do in these assays?
G9a block: 21%; VDR inh: 2%; ALOX12 inh: 0%; Glioma ERSR ind: -9%; Sfp inh: 10%

What do the screens show for `N#Cc1ccc(N2CCc3ccccc3C2)c([N+](=O)[O-])c1`?
G9a block: inconclusive; VDR inh: 6%; ALOX12 inh: 10%; Glioma ERSR ind: -3%; Sfp inh: 45µM*

How did COc1cc2c(cc1OC)CN(Cc1cc(=O)n3c(-c4ccccc4)csc3n1)CC2 do in these assays?
G9a block: 25µM*; VDR inh: -14%; ALOX12 inh: -9%; Glioma ERSR ind: -4%; Sfp inh: -17%

Screening data (PubChem BioAssay)
